According to PubChem BioAssay AID651640 (Broad Institute, 2012):
About 6,000 (1.7%) of roughly 350,000 compounds were called active. Not shown: some 5% with an inconclusive outcome. No stated cut-off is given here; in the data, active means CPE inhibition above about 20% (passing the limit was not always enough); inconclusive means no clear call, values can overlap the other calls; tested in BHK-21 cells. The entries come from a sample that favours actives as a whole.

Assay: inhibitors of DENV2 cytopathic effect, primary screen, cell-based, plate reader, single concentration (AID 651640);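 further: 0% = median of neutral control wells and 100% = median of positive control wells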
Details: DENV2-infected cells, cytopathic effect rescue, at 9.99 µM, hits give high values
With Cc1ccnc(-n2c(C)cc(/C=C3\C(=O)NC(=S)N(C)C3=O)c2C)c1 the CPE inhibition was 47.7% (active).
In the case of O=C(O)[C@H]1[C@H](CO)[C@H]2Cn3c(ccc(-c4ccccc4)c3=O)[C@@H]1N2S(=O)(=O)c1ccccc1F, the CPE inhibition was 0.732% (inactive).
For COc1ccc(-c2ccc([C@H]3[C@H](CO)N4CCCCN(C(=O)Cc5ccncc5)C[C@@H]34)cc2)cc1, the CPE inhibition was 40.9% (active).
For CS(=O)(=O)N1CCC2CCNC2C1 (stereo not given), the CPE inhibition was -6.24% (inactive).
In the case of CCOC(=O)[C@]12Cc3cc(OC)ccc3[C@H]1N(C(C)C)C(=O)c1ccccc12, the CPE inhibition was 28.6% (active).
In the case of Clc1ccc([C@@H]2CC3CCC2N3)cn1 (stereo not given in full), the CPE inhibition was 2.65% (inactive).
With COc1cccc(-c2ccc3n(c2=O)C[C@H]2[C@H](CO)[C@@H](C(=O)O)[C@@H]3N2C(=O)c2cnccn2)c1 the CPE inhibition was 0.125% (inactive).
With O=C(CCC(=O)N1C[C@H]2C[C@@H](C1)c1cccc(=O)n1C2)NCc1ccccc1C(F)(F)F the CPE inhibition was 25.4% (active).
With COC(=O)C1=C(c2ccc(F)cc2OCc2ccccc2)C[C@@H]2CC[C@H]1N2C(=O)NCc1ccc2[nH]ccc2c1 the CPE inhibition was 5.56% (inactive).
In the case of COc1ccc2c(c1)NP(=S)(c1ccccc1)N2 (stereo not given), the CPE inhibition was 1.27% (inactive).
For COc1cccc(-c2ccc([C@H]3[C@H]4CN(C(=O)Cc5ccncc5)CCCCN4[C@H]3CO)cc2)c1, the CPE inhibition was 9.07% (inactive).
For O=C(NC1CCCCC1)N1Cc2cc(N3CCCCC3)ccc2-n2nncc2C1, the CPE inhibition was 18.7% (inactive).
With COc1ccc(C#Cc2ccc([C@H]3[C@H](CO)N4CCCCN(C(=O)Cc5ccccc5)C[C@@H]34)cc2)cc1 the CPE inhibition was -26.2% (inactive).
In the case of CC(C)CN1Cc2cc(N3CCCCC3)ccc2-n2nncc2C1, the CPE inhibition was -1.07% (inactive).
For C/C=C/c1ccc(C2[C@@H]3CN(Cc4cncnc4)C[C@H]2N3)cc1 (stereo not given in full), the CPE inhibition was 3.65% (inactive).
With O=S(=O)(c1ccccc1)N1CCC2CCNC2C1 (stereo not given) the CPE inhibition was -0.751% (inactive).
With C[C@]12CCCCC1=CC(=O)C1C2CC[C@@]2(C)C1C[C@@H](F)[C@@H]2O (stereo not given in full) the CPE inhibition was -4.28% (inactive).
With O=C1/C(=C\c2ccc3c(c2)OCO3)N2CCC1CC2 the CPE inhibition was -2.2% (inactive).
With COc1ccccc1NC(=O)N1C[C@@H]2C[C@@H](C1)c1cccc(=O)n1C2 the CPE inhibition was 7.15% (inactive).
With C/C=C/c1ccc(C2[C@@H]3CN(S(C)(=O)=O)C[C@H]2N3)cc1 (stereo not given in full) the CPE inhibition was 62.5% (active).
In the case of O=C(NC(=S)N1C[C@H]2C[C@H](C1)c1cccc(=O)n1C2)c1ccc(F)cc1, the CPE inhibition was -11.6% (inactive).
In the case of CC(=O)NCC1=C(c2ccc3ccccc3c2)C[C@@H]2CC[C@H]1N2Cc1ccco1, the CPE inhibition was -2.04% (inactive).
In the case of c1cc2c(cc1[C@H]1OC[C@H]3[C@@H]1CO[C@@H]3c1ccc3c(c1)OCO3)OCO2, the CPE inhibition was -8.32% (inactive).
For CCOC(=O)[C@]12Cc3ccccc3[C@H]1N(C1CCCCC1)C(=O)c1cc(OC)ccc12, the CPE inhibition was 12.6% (inactive).
In the case of COC(=O)C1=C(c2ccc(F)cc2OCc2ccccc2)C[C@@H]2CC[C@H]1N2C(=O)NCc1ccc(C(C)(C)C)cc1, the CPE inhibition was -10.5% (inactive).
For C[C@]12CCC3C(CC[C@H]4[C@H](O)[C@H](O)CC[C@]34C)C1CCC2=O (stereo not given in full), the CPE inhibition was -1.57% (inactive).
For c1cc2c(cc1C1OCC3C(c4ccc5c(c4)OCO5)OCC13)OCO2 (stereo not given), the CPE inhibition was 62% (active).
In the case of COc1ccc(C2C=C(C)Oc3c2c(=O)oc2ccccc32)cc1OC (stereo not given), the CPE inhibition was -10.4% (inactive).
In the case of COc1cc(OC)cc(C(=O)NCCN2CCC3(CC2)C(=O)NCN3c2ccccc2)c1, the CPE inhibition was 5.39% (inactive).
In the case of Cc1ccc(-n2c(C)cc(/C=C3\C(=O)NC(=O)N(C)C3=O)c2C)cc1C, the CPE inhibition was -7.68% (inactive).
For COC(=O)C1=C(c2ccc(F)cc2OCc2ccccc2)C[C@@H]2CC[C@H]1N2C(=O)NCc1ccc(Cl)cc1, the CPE inhibition was 91% (active).
For O=C(NCC1=C(c2ccc3ccccc3c2)C[C@@H]2CC[C@H]1N2Cc1ccco1)c1cccs1, the CPE inhibition was 0.357% (inactive).
For O=C(c1ccccc1)C(O)(CN1CCCCC1)c1ccccc1 (stereo not given), the CPE inhibition was 9.29% (inactive).
In the case of Cc1cc(/C=C2/C(=O)NC(=O)N(Cc3ccco3)C2=O)c(C)n1-c1ccc(C(=O)O)cc1, the CPE inhibition was -3.34% (inactive).
For O=C(Cc1ccncc1)N1CCCCN2[C@@H](CO)[C@H](c3ccc(-c4ccncc4)cc3)[C@@H]2C1, the CPE inhibition was 8.4% (inactive).
